Experimental data: PubChem BioAssay (NCI)
Values joined by “and” are separate entries in the source; they are usually repeats but may differ in a detail not shown here. Equal values may be shown once. About 83,000 compounds went through this panel and 20% of them were active in at least one assay; those are over-represented in the sample as a whole.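 Plates (96-well) were seeded with cells, treated with compound at one concentration, and incubated for 48 hours before percent growth was determined.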 Unmarked numbers belong to inactive results. Active and inactive are the calls of the source. How the source made its calls: active means growth percent below 10; inactive means the rest.

Each molecule was assayed on HL-60(TB) leukemia (assay: NCI-60 one-dose screen, 48 h (100 = growth as untreated, 0 = no growth, -100 = all killed)). Settings: 10 µM unless noted.

How did the growth turn out when Cc1nnc(NC(=O)c2nc(S(=O)(=O)Cc3ccc(F)cc3)ncc2Cl)s1 was run?
Its growth is -30.5% (active).

For Cc1ccc(S(=O)(=O)Oc2ccc(Br)cc2Br)cc1, which growth is on record?
Its growth is 41.5%.

Cc1cc(C(c2ccccc2)c2ccccc2)ccc1NS(=O)(=O)c1ccccc1 was tested. Which growth did it give?
The growth was 78.5%.

For CCCCOC(=O)c1c(C)[nH]c(/C=C2\N=C(c3ccc[nH]3)C=C2OC)c1C, which growth is on record?
Its growth is 8.01% (active).

How did the growth turn out when CNC(=O)c1c(NC(=O)c2ccc(C(F)(F)F)cc2)sc2c1CCC(=O)C2 was run?
Its growth is -16.5% (active).

Which growth does the source give for N#Cc1ccc(NC(=O)Nc2cccc(C#N)c2)cc1 here?
The growth was 68.6%.

With COc1cc(-c2cc(-c3cccs3)c(C#N)c(N3CCOCC3)n2)cc(OC)c1OC as the molecule, how does the growth read?
The growth was 58.9%.

For COc1c(B(O)O)cccc1-c1nc2c(F)cc3n[nH]c(C)c3c2c2c1CCCC2, which growth is on record?
Its growth is 6.65% (active).

Which growth does the source give for COc1ccc(/C=C/C(=O)c2cccc(OCCCCOc3cccc(C(=O)/C=C/c4ccc(OC)c(OC)c4)c3)c2)cc1OC here?
The growth was 68.6%.

For CC1(C)CN(Cc2ccccc2)CCN1Cc1ccccc1, which growth is on record?
The growth was 100%.

How did the growth turn out when CCNC1(NC#N)CCCCC1 was run?
Its growth is 96.8%.

CCCCCCCCCCCCCCCCNC(=O)Nc1ccc(C)c(NC(=O)NCCCCCCCCCCCCCCCC)c1 was tested. Which growth did it give?
Its growth is 98.8%.

How did the growth turn out when O=C(Nc1ccccc1)Nc1cccc(Oc2nnc(Cl)c3ccccc23)c1 was run?
The growth was 12.1%.

How did the growth turn out when O=C(/C=C/c1cccc(Cl)c1)c1ccccc1 was run?
Its growth is 95.3% and 82.5%.

Which growth does the source give for Cc1ccc2c(C(C[N+](=O)[O-])c3ccccc3F)c(-c3ccccc3)[nH]c2c1 (centres undefined) here?
Its growth is 27.3%.

For Nc1c(C(=O)Nc2cccc3ccccc23)sc2nc3c(cc12)COCC3, which growth is on record?
Its growth is -4.22% (active).

Which growth does the source give for COc1cc(/C=C/C(=O)c2c(C)nc3ccccc3c2/C=C/c2ccccc2)cc(OC)c1OC here?
The growth was -6.84% (active).

Which growth does the source give for C#C[C@]1(O)CC[C@H]2[C@@H]3CC=C4c5nc(Nc6ccc(OC)cc6OC)sc5CC[C@]4(C)[C@H]3CC[C@@]21C here?
Its growth is 17.9%.

For O=C(NNc1ccccc1)OCc1ccccc1, which growth is on record?
Its growth is 5.98% (active).

Which growth does the source give for CS(=O)(=O)Nc1cc(-c2ccc3ncnc(Nc4ccc5c(cnn5Cc5cccc(F)c5)c4)c3c2)cnc1Cl here?
Its growth is -23.9% (active).

COc1cc(C(=O)N/N=C/c2cccc([N+](=O)[O-])c2)cc(OC)c1OC was tested. Which growth did it give?
Its growth is 41.3%.

With CCn1cc(C(=O)O)c(=O)c2cc(F)c(N3CCN(CC(=O)Nc4ccc(C(C)=O)cc4)CC3)cc21 as the molecule, how does the growth read?
Its growth is 95.7%.

Which growth does the source give for O=C(Nc1ccc(S(=O)(=O)NC2CCCCCC2)cc1)C(c1ccccc1)S(=O)(=O)c1ccc(F)cc1 (centres undefined) here?
The growth was -12.4% (active).

O=C(O)c1c2c(nc3ccccc13)Cc1ccccc1-2 was tested. Which growth did it give?
The growth was 92.8% and 112%.

NC(=O)c1cc(Br)cc(Br)c1NS(=O)(=O)c1ccccc1 was tested. Which growth did it give?
The growth was 92.6%.

How did the growth turn out when CC(=O)NCC(=O)N1[C@@H]2CC[C@H]1c1ccc(Nc3ncc(C(F)(F)F)c(NC4CCC4)n3)cc12 was run?
Its growth is 11.8% [2.5 µM].

For CCCC1CCC(=C2C(=O)CCC2=O)O1 (centres undefined), which growth is on record?
Its growth is 148% and 153%.

O=C(Nc1nc2cc(C(=O)N3CCN(C(c4ccccc4)c4ccccc4)CC3)ccc2o1)c1ccc(NC2CCCCC2)c([N+](=O)[O-])c1 was tested. Which growth did it give?
The growth was 82%.

How did the growth turn out when O=C1/C(=C/c2cccs2)SC(=S)N1CCCN1CCOCC1 was run?
Its growth is 90.4%.

For COc1ccc2c(c1)c1nc3cc(C)c(C)cc3nc1n2CCN(C)C, which growth is on record?
The growth was -26.4% (active).

With NC(N)=Nc1nc2ccccc2o1 as the molecule, how does the growth read?
Its growth is 124%.

Which growth does the source give for O=C1/C(=C/c2ccc(-c3ccc(Br)cc3)o2)SC(=S)N1CCc1ccc(O)cc1 here?
The growth was 44.3%.

With Cc1ccc(/C=C2\SC(=S)N(c3ccc(F)cc3)C2=O)o1 as the molecule, how does the growth read?
Its growth is 82.8%.

CNC(=O)c1ccccc1Nc1nc(Nc2ccc3c(c2OC)CCC[C@H](N2CCN(CCO)CC2)C3)ncc1Cl was tested. Which growth did it give?
The growth was -45.7% (active).

With COc1ccc(-n2nnc(C(=O)O)c2-c2cc(OC)c(OC)c(OC)c2)cc1 as the molecule, how does the growth read?
The growth was 98.8%.

COC(=O)c1nc(N)nc(C(=O)OC)c1C(=O)c1ccc(OC)cc1 was tested. Which growth did it give?
The growth was 115% and 65.7%.

Which growth does the source give for Cn1c2c(Cl)c(Cl)ccc2c2ccn3c(=O)c4ccccc4nc3c21 here?
The growth was 106%.

For COc1cc(OC)c2sc(-c3ccc(-n4cncc4-c4ccc(OC)c(OC)c4)cc3)nc2c1, which growth is on record?
Its growth is 58.5%.

Which growth does the source give for COc1cc(-c2nc(-c3ccccc3)c(-c3ccccc3)[nH]2)cc(OC)c1O here?
Its growth is -8.92% (active).
